# In the supplement of paper PMC3334620:
# Whole data set: some 33,000 sequences, median “E-score (-0.5 to 0.5)” near -0.035, cut for the highest 2% near 0.34. The list comes from a sample in which the highest values are over-represented; it also holds similar and randomly drawn sequences.
# Molecular target: T1, Mot3 (UniProt P54785)
# T1 sequence: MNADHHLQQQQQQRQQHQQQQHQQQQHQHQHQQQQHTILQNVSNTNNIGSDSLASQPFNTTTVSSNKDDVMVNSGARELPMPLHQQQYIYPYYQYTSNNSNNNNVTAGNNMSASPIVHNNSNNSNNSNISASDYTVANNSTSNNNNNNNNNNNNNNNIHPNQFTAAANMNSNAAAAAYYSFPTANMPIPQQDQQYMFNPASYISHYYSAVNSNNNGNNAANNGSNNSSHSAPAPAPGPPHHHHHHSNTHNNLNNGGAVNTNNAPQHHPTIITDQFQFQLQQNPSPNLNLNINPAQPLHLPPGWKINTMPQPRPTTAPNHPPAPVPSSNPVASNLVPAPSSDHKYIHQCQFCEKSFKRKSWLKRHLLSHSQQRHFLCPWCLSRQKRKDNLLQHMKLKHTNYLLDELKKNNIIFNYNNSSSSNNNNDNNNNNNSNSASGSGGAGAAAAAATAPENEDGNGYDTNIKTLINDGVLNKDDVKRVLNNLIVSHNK
# Experiment: PBM E-score (8-mer binding enrichment) (E-score (-0.5 to 0.5)); higher = stronger / more preferred TF binding
# Details: protein concentration: 200 nM; construct: GST-full length
# Protocol: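 Universal 'all 10-mer' protein binding microarrays (Agilent AMADID 015681) probed with GST-tagged S. cerevisiae TFs (full-length or DBD) made by in vitro transcription/translation (PURExpress), about 100-200 nM. Bound TF was detected with fluorescent anti-GST. Each ungapped 8-mer (which stands for itself and its reverse complement) is scored by the PBM enrichment score (E-score), a modified Wilcoxon-Mann-Whitney statistic from -0.5 to +0.5, computed with the Universal PBM Analysis Suite. Scale: above 0.35 generally sequence-specific binding.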
row,Sequence,PBM E-score
1,AATTTTAT,0.0903
2,AGAGAGGA,-0.246
3,ACAGACGT,0.119
4,CTTCCACA,-0.14
5,ACAGCCCA,-0.0365
6,CCCTTGCG,-0.214
7,CAGGCAGG,0.306
8,TAGTTCCA,0.00515
9,AACTGGTG,-0.193
10,AAACACGA,0.292
11,CGCACCTC,-0.0771
12,GTCGAACA,0.0718
13,GATGTCGA,0.215
14,GTAAGGCA,0.464
15,CACGTGGC,-0.0488
16,ATAAACCG,-0.195
17,AATGTCTG,-0.0738
18,CAACAGGA,0.172
19,GTGTAGAA,0.364
20,CGCATGTC,0.146
21,TACACGTA,0.362
22,CATTTCGG,-0.063

row,Sequence,PBM E-score
1,ACAGGCTA,0.183
2,AGGAAAGG,0.371
3,ACTTGCCC,0.0267
4,TCAAGACA,-0.0248
5,CAAGGCCC,0.0163
6,CAAACGTG,0.0815
7,AAATGCCA,-0.105
8,CTGTATAA,0.0988
9,AGTTAGGA,0.108
10,ATATGTAC,0.274
11,CTCAGGCA,0.462
12,GAAGGAGC,-0.251
13,GCTGTGTA,0.354
14,GCCCGATA,-0.181
15,AAGACCAT,-0.234
16,ATCTTAAG,-0.14
17,CGTAGCCA,-0.208
18,ATGTAAGA,0.309
19,TAATGTCA,0.139
20,CCTTGTAG,0.311
21,AAACGCAC,0.0986
22,CCCGAAGG,-0.0155

row,Sequence,PBM E-score
1,CCCTTAAA,-0.00813
2,ACGGCAAT,0.0994
3,ACTTACAC,0.217
4,GCTTTACA,0.325
5,CTACAGAC,0.0592
6,ACACGCTA,0.356
7,GTGATCGA,0.11
8,CACACAAA,0.151
9,AACACTGG,0.00047
10,ACTGTAAT,0.169
11,AACATGAT,0.349
12,ATATACAC,0.358
13,TACTGAGA,-0.0385
14,ACAGGCAA,0.489
15,GATTGAAC,0.142
16,AGACTGTA,-0.109
17,CACAGGTA,0.352
18,CATTCCGC,-0.146
19,AACCTGAC,-0.0317
20,CACAATCG,0.018
21,GGGAACTA,-0.0385
22,ACAGGCGA,0.0648

row,Sequence,PBM E-score
1,AGGCACTA,0.484
2,GAAGGCCA,-0.0342
3,CGCGTTAG,0.187
4,GGCCCTAC,-0.281
5,CATTACAG,0.287
6,GTAGGCCA,0.00764
7,GATTTACA,0.332
8,GAGGAGGC,-0.0566
9,ATAGGTGA,-0.0643
10,GCAGGAAC,0.463
11,CAACACGA,0.363
12,AAGCAGAA,0.108
13,CGAATAAC,0.0678
14,CCCATCTC,-0.269
15,AAACATGC,0.288
16,ATTGCCTC,0.331
17,CCTGTGTC,0.194
18,CTGCAACA,0.0762
19,AACACGAT,0.349
20,AGGCAGAT,0.0714
